Assay outcomes as filed in PubChem.
The list is not random: actives were taken first. Their share in the collection is about 4%.
TWEAK-Fn14 inh: inhibitors of TWEAK-Fn14 signaling, primary screen, luciferase reporter cells, uHTS. TWEAK-stimulated Fn14 reporter cells, luciferase luminescence, 8 h. inhibition, % at 10 µM. 2% of 360,000 active. AID 1159606, 2016; in the data active = inhibition above about 50%
HIF-2a block: HIF-2a reporter inhibitors, primary screen, luminescence, 786-0 RCC cells. 786-0 RCC cells HIF-2a reporter, luciferase luminescence, overnight. inhibition, % at 18.8 µM. 0.72% of 360,000 active. AID 624352, 2012;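 active = inhibition of the luminescence signal of 40% or more relative to plate controls, in a single-dose primary screen at 18.75 µM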
CF NFkB block: inhibitors of PAF-induced NF-kB signaling, primary screen, cell-based, GFP fluorescence, uHTS; KKLEB NF-kB-GFP reporter, GFP fluorescence overnight; 0.86% of 360,000 active; AID 588850, 2011; inhibition, % at 5 µM;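 active = at least 50% inhibition at 5 µM, scaled per plate between neutral and stimulator controls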;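 note: PAF is a Pseudomonas aeruginosa culture filtrate used as stimulus; plate controls were PAF-stimulated DMSO wells for no effect and unstimulated DMSO wells for full effect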
TROY NFkB inh: inhibitors of TROY-driven NF-kB signaling, primary screen, Q293 LMP1-TROYcd cells, NF-kB luciferase, uHTS; Q293 LMP1-TROYcd NF-kB luciferase reporter, 4 h; AID 1347056, 2019; 0.98% of 360,000 active; inhibition, % at 10 µM;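 active = compounds whose plate-normalised and pattern-corrected inhibition of the luciferase reporter signal at the single screening dose is 50% or more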
KKLEB cytotox: cytotoxicity in KKLEB CF airway cells, primary screen, cytotoxicity control for CF NF-kB inhibitor project, cell-based, uHTS, fluorescence assay plates | KKLEB CF airway cells viability, ATPlite luminescence, overnight; hits give low values; cells stimulated with P. aeruginosa culture filtrate | activity change (cytotoxicity), % at 5 µM | 0.36% of 360,000 active | AID 602141, 2011;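 active = corrected activity change at or below -50% at 5 µM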
Peg3 prom inh-1: Peg3 promoter-driven luciferase inhibitors, primary screen, cell-based, HeLa, luciferase luminescence; 1.7% of 360,000 active; HeLa PEG-Prom luciferase reporter, overnight; inhibition, % at 20 µM;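 active = inhibition of at least 50% at 20 µM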
Peg3 prom inh-2: Peg3 promoter reporter inhibitors, retest, confirmation, cell-based, HeLa, luciferase reporter, single concentration; shares compounds with Peg3 prom inh-1; HeLa PEG-Prom luciferase reporter, luminescence, overnight; inhibition, % at 20 µM; 84% of 1,300 active;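 active = at 20 µM dose, 40% or more inhibition averaged across four replicates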
CF NFkB inh conf: inhibitors of PAF-induced NF-kB signaling, retest, confirmation, cell-based, GFP fluorescence, single concentration | shares compounds with CF NFkB block | AID 602472, 2012 | inhibition, % at 5 µM | KKLEB CF airway cells, overnight | 64% of 1,300 active; in the data active = inhibition above about 40%;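 note: stimulus PAF is a Pseudomonas aeruginosa filtrate and not platelet activating factor; plate controls were DMSO wells with stimulus for no effect and unstimulated DMSO wells for full effect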
Mdm2-MdmX confirm: retested Mdm2-MdmX interaction blockers, confirmation, cell-based, luminescence, single concentration, set 2. shares compounds with HIF-2a block. SaOS-2 split-luciferase Mdm2/MdmX complementation. inhibition, % at 8 µM. 99% of 740 active. AID 504601, 2011;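 active = mean inhibition of the luminescence signal across two replicates at or above 26 percent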
Target sequence (O15151 whole entry, looked up): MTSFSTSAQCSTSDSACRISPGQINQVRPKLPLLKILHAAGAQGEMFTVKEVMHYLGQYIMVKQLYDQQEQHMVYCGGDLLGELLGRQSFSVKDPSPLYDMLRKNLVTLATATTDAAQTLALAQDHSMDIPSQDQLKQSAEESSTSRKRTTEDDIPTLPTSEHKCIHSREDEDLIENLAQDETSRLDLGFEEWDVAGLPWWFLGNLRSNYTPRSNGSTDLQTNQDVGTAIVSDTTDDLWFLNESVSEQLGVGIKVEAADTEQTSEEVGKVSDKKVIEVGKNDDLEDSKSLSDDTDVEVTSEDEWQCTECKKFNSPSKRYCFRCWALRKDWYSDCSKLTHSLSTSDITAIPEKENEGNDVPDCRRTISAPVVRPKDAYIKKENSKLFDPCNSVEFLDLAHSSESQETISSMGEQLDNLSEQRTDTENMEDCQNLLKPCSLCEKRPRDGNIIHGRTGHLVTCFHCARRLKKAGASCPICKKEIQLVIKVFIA
Target sequence (Q00987 whole entry, looked up): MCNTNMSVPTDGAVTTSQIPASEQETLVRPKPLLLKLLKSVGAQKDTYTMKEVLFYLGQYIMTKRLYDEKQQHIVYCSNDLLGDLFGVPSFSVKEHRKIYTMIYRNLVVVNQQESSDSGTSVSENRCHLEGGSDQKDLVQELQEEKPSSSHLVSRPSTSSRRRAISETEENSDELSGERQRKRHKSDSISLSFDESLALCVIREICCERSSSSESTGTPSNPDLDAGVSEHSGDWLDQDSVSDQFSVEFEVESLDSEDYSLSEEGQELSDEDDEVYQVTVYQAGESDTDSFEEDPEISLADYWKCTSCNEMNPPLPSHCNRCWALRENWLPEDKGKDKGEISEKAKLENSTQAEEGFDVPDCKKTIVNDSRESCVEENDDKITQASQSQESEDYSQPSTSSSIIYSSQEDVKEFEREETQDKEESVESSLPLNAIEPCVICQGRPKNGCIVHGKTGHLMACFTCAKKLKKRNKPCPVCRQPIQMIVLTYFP
HIF-2a conf: HIF-2a reporter inhibitor retest, confirmation, luminescence, 786-0 RCC cells. shares compounds with HIF-2a block. HIF-2a luciferase reporter luminescence, overnight. inhibition, % at 18.8 µM. 56% of 1,800 active. AID 651580, 2012;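 active = mean inhibition across four replicates of at least 40 percent at the single tested concentration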
HIF-1a cs: HIF-1a luciferase reporter signal reduction – MiaPaCa-2 cells, single concentration, counter-screen for HIF-2a inhibitor project, confirmation. MiaPaCa-2 HIF-1a luciferase reporter, desferoxamine, overnight. AID 651589, 2012. 72% of 1,800 active. shares compounds with HIF-2a block. inhibition, % at 18.8 µM;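 active = mean inhibition of the reporter signal across four replicates at the single tested dose of 50% or more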
Active calls of the source: *; nt = no result shown.

SMILES | TWEAK-Fn14 inh | HIF-2a block | CF NFkB block | TROY NFkB inh | KKLEB cytotox | Peg3 prom inh-1 | Peg3 prom inh-2 | HIF-2a conf | HIF-1a cs | others
Cc1ccc(-c2cc(Cc3ccncc3)c(=O)[nH]n2)cc1 | 12 | -8 | 1 | -20 | 8 | 2 | nt | nt | nt
CCOc1ccc(C(=O)Nc2cccc(C(=O)O)c2C)cc1Cl | 68* | 54* | 3 | -15 | 5 | 55* | 14 | 54* | 13
CN(C)C(=O)c1cccc(-c2cnc3c(NC=O)cc(-c4ccccc4Cl)cn23)c1 | 44 | -126 | -15 | 32 | 19 | 28 | nt | nt | nt
Cc1noc(-c2ccc(Cl)cc2)c1C(=O)O/N=C(\N)c1ccc(C(C)(C)C)cc1 | -19 | 0 | 10 | -24 | -2 | 112* | 98* | nt | nt | Mdm2-MdmX confirm=103*
c1ccc(Nc2nc3ccccc3n3cnnc23)cc1 | -43 | 0 | -118 | -8 | 13 | 16 | nt | nt | nt
COc1coc(C(O)CN)cc1=O (configuration not stated) | -10 | -2 | 11 | -4 | -2 | 2 | nt | nt | nt
N#Cc1cc2c(nc1SC1CC(=O)N(c3ccccc3)C1=O)CCC2 (configuration not stated) | 100* | 59* | 9 | 83* | -4 | 57* | 59* | 83* | 63*
CCCCC(=O)NC(c1ccccc1)c1ccc2cccnc2c1O (configuration not stated) | 20 | 0 | -14 | 11 | 0 | 55* | 88* | nt | nt | Mdm2-MdmX confirm=87*
COc1ccc(CCNC(=O)CN2c3cccc4cccc(c34)S2(=O)=O)cc1OC | -14 | 7 | 16 | -1 | -12 | -4 | nt | nt | nt
O=S(=O)(CC(CN1CCCC1)N1CCCC1)c1ccc2ccccc2c1 (configuration not stated) | 13 | 22 | 62* | 15 | -31 | 80* | nt | nt | nt | CF NFkB inh conf=86*;Mdm2-MdmX confirm=103*
C[C@H](CO)N1C[C@H](C)[C@@H](CN(C)Cc2ccncc2)OCCCC[C@H](C)Oc2ccc(NC(=O)CCCN(C)C)cc2C1=O | 17 | 2 | -38 | 1 | 10 | -3 | nt | nt | nt
CC1CC(OC(=O)C2CCN(S(=O)(=O)c3ccc(F)cc3)CC2)C(=O)O1 (configuration not stated) | -12 | 18 | 26 | 11 | -19 | 3 | nt | nt | nt
O=C(Cn1ncc(Cl)c(Cl)c1=O)N1CCc2ccccc21 | 101* | 94* | 103* | 13 | -88* | 108* | 99* | 98* | 106*
O=c1c2ccccc2sc2ccc(C#CC3(O)CCCCC3)cc12 | 107* | 87* | -25 | 92* | -85* | 79* | 92* | 94* | 104*
O=C(Nc1ccccc1)C1Cc2c(-c3cccc(F)c3)ccnc2O1 (configuration not stated) | -14 | 4 | -11 | 9 | 5 | 18 | nt | nt | nt
Cc1cccc(N(C(=O)CNC(=O)c2ccco2)C(C(=O)NC2CCCCC2)c2cccnc2)c1 (configuration not stated) | 12 | 19 | 0 | 11 | -3 | -9 | nt | nt | nt
O=C(CCl)Nc1cccc(-c2cnc3ccccc3n2)c1 | 85* | -27 | 88* | 19 | -64* | 79* | 92* | nt | nt | Mdm2-MdmX confirm=102*
O=C(Nc1cccc(C(=O)O)c1)Nc1ccc2c(c1)OCO2 | 6 | 83* | 14 | -30 | -4 | 84* | 74* | nt | nt | Mdm2-MdmX confirm=64*
O=C(O)c1ccc(N/N=C/c2ccc(C(F)(F)F)cc2)cc1 | 90* | 45* | 6 | 29 | -2 | 66* | 52* | 68* | 33
Cc1cn(CC(=O)N2CCN(c3ccccn3)CC2)c(=O)[nH]c1=O | 12 | -6 | -18 | -9 | -21 | -4 | nt | nt | nt
C/C(=N\NC(=O)c1n[nH]c2c1CCC2)c1cccs1 | 96* | 72* | 15 | 63* | -25 | 94* | 72* | 83* | 50
CCCC(=O)N1CCCC(c2cc(C(=O)Nc3ccccc3)no2)C1 (configuration not stated) | 95* | 43* | 4 | 83* | -1 | 54* | 47* | 66* | 71*
CCN1C(=O)[C@@H]2Cc3c([nH]c4ccccc34)C(c3cc(OC)c(OC)c(OC)c3)N2C1=S (some centres not stated) | -9 | 14 | -100 | 31 | -5 | -3 | nt | nt | nt
CCc1noc(C)c1C(=O)Nc1cc(S(=O)(=O)N2CCOCC2)ccc1OCC(F)(F)F | -2 | 8 | 0 | -6 | 5 | 5 | nt | nt | nt
CCN(CC)C(=O)C1=C(C)N(CCCN2CCCC2=O)C(=O)C(CC(=O)NCCN2CCOCC2)C1 (configuration not stated) | -3 | 4 | 9 | 2 | -31 | 3 | nt | nt | nt
O=C(CN1C(=O)NC2(CCCCCC2)C1=O)Nc1ccc(Br)cc1Br | -19 | -1 | -6 | -3 | -2 | -2 | nt | nt | nt
COc1ccc(-c2ccc(OC)c([C@H]3[C@H]4C=CC[C@@H](C)[C@@H]4C(=O)N3Cc3ccccc3)c2)cc1OC | 21 | 18 | 35 | 6 | -17 | 6 | nt | nt | nt
O=C(/C=C/c1ccc([N+](=O)[O-])cc1)c1ccccc(=O)c1O | 72* | 59* | 68* | -29 | -9 | 107* | nt | 91* | 103* | CF NFkB inh conf=-88
NNC(=O)C1COc2cc3ccccc3cc2O1 (configuration not stated) | 8 | 12 | -29 | 13 | -1 | -1 | nt | nt | nt
